Active and inactive are the calls of the source. How the source made its calls: active means hit-call score of the fitted dose curve at least 0.9, where 1 is the maximum; inactive means score below 0.9.
Experiment: APR_HepG2_CellCycleArrest_1hr: Apredica 1-hour HepG2 Assay for Cell Cycle Arrest (AID 2282666)
Settings: high-content imaging, actives raise or lower the signal
Method: APR_HepG2_1hr is a cell-based, multiplexed-readout assay that uses HepG2, a human liver cell line, with measurements taken at 1 hour after chemical dosing in a 384-well plate.APR_HepG2_CellCycleArrest_1hr is one of 10 assay component(s) measured or calculated from the APR_HepG2_1hr assay. It is designed to make measurements of cell phenotype, a form of morphology reporter, as detected with fluorescence intensity signals by HCS Fluorescent Imaging technology.Data from the assay component APR_HepG2_CellCycleArrest_1hr was analyzed into 1 assay endpoint. This assay endpoint, APR_HepG2_CellCycleArrest_1hr, was analyzed with bidirectional fitting relative to DMSO as the negative control and baseline of activity. Using a type of morphology reporter, measures of all nuclear dna for gain or loss-of-signal activity can be used to understand the signaling at the pathway-level as they relate to the gene . Furthermore, this assay endpoint can be referred to as a primary readout, because this assay has produced multiple assay endpoints where this one serves a signaling function. To generalize the intended target to other relatable targets, this assay endpoint is annotated to the cell cycle intended target family, where the subfamily is arrest.
Cells were treated with dimethyl sulfoxide (DMSO) as a solvent control at a final concentration of 0.5% v/v or with compounds in DMSO with a resulting final DMSO concentration of 0.5% v/v. Compound treatment was done at concentrations of 0.39, 0.78, 1.56, 3.12, 6.24, 12.5, 25, 50, 100, and 200 uM in duplicate on each plate. Cells were treated with compounds for 1, 24, or 72 hr. Carbonyl […] m-chloro-phenylhydrazone (CCCP) and taxol were used as positive controls for mitochondrial function and cytoskeletal stability, respectively; DMSO served as the negative control for this experiment. Cells were fixed by the direct addition of 50 uL formaldehyde in Hank's Balanced Salt Solution (HBSS) to a final concentration of 3.7%. After incubation in the fixation medium for 30 min at room temperature (293-298 K), cells were rinsed twice with HBSS and treated with cell permeabilization buffer (16 uL of 0.5% Triton X-100) for 10 min at room temperature (293-298 K) before labeling. For mitochondrial membrane potential and mitochondrial measurements, pre-fixed cells were incubated with 50 uL of MitoTracker Red CMXRos (Invitrogen) at a concentration of 250 nM for 30 min before fixation. In the remaining cases, post-fixed cells were labeled by incubation with a multiplexed mixture of primary antibodies in HBSS for 60 min at room temperature (293-298 K) to detect immunoreactivity of c-Jun (1:500), phospho-histone H3 (1:100), phospho-histone H2A.x (1:200), p53 (1:400), alpha-tubulin (1:200) and Hoechst 33342 (2 ug/mL). Cells were labeled for multiplexed imaging on two separate plates: a) Hoechst 33342, MitoTracker Red, phospho-histone H3, and alpha-tubulin, and b) Hoechst 33342, phospho-histone H2A.x, and c-Jun. A final rinse with HBSS (50 uL) was performed before analysis. The primary and secondary antibodies for the proteins were phospho-histone H3 (rabbit anti-phospho-histone H3 and FITC-donkey anti-rabbit IgG), phospho-histone H2A.x (mouse anti-phospho-histone H2A.x and FITC-donkey anti-mouse IgG), c-Jun (rabbit anti-phospho-c-Jun and Cy3-donkey anti-rabbit IgG), p53 (sheep anti-p53 and Cy5-donkey anti-sheep IgG), alpha-tubulin (mouse anti-alpha-tubulin and Cy5-donkey anti-mouse IgG). These antibodies are available as the CellCiphr HepG2 assay kit (Millipore).Digital images of each well were captured using a Cellomics ArrayScan VTI (Thermo Scientific Cellomics) (0.8 NA objective, 0.63x optical coupler, and XF-93 filter set) at 20x magnification. The images were acquired using the autofocus feature of the ArrayScan instrument, which entails the following steps. First, the camera focuses on channel 1 (Hoechst 33342), where nuclei are identified. Second, a Z offset of 1 um is used for capturing mitochondria (MitoTracker Red). […]

Compound | outcome | AC50
CC(C)Nc1nc(Cl)nc(NC(C)C)n1 | inactive | 
CCCC(=NOCC)C1=C(O)CC(CC(C)SCC)CC1=O (stereo not given) | inactive | 
COP(=S)(OC)SCn1nnc2ccccc2c1=O | inactive | 
C=CCOC(=O)C(C)(C)OC(=O)c1cc(-n2c(=O)cc(C(F)(F)F)n(C)c2=O)ccc1Cl | inactive | 
N#Cc1c(Cl)cccc1Cl | inactive | 
CO/N=C(/C1=NOCCO1)c1ccccc1Oc1ncnc(Oc2ccccc2Cl)c1F | inactive | 
CCCCC(O)(Cn1cncn1)c1ccc(Cl)cc1Cl (stereo not given) | inactive | 
COCc1cnc(C2=NC(C)(C(C)C)C(=O)N2)c(C(=O)O)c1 (stereo not given) | inactive | 
O=P(O)(O)CCCl |  | 0.0713 µM (active)
CC1(C)C(C(=O)OC(C#N)c2cccc(Oc3ccccc3)c2)C1(C)C (stereo not given) | inactive | 
Clc1nc(Cl)nc(Nc2ccccc2Cl)n1 | inactive | 
O=C1C2CC=CCC2C(=O)N1SC(Cl)(Cl)Cl (stereo not given) | inactive | 
COCC(C)N(C(=O)CCl)c1c(C)csc1C (stereo not given) | inactive | 
CC1(C)C(C=C(Cl)Cl)C1C(=O)OC(C#N)c1cccc(Oc2ccccc2)c1 (stereo not given) | inactive | 
Nc1cnn(-c2ccccc2)c(=O)c1Cl | inactive | 
COC(=O)N(C(=O)N1CO[C@@]2(C(=O)OC)Cc3cc(Cl)ccc3C2=N1)c1ccc(OC(F)(F)F)cc1 | inactive | 
CCNP(=S)(OC)O/C(C)=C/C(=O)OC(C)C (stereo not given) | inactive | 
CN=C=S | inactive | 
C=C(C)CN(CC)c1c([N+](=O)[O-])cc(C(F)(F)F)cc1[N+](=O)[O-] | inactive | 
CC(C)N1C(=O)c2ccccc2NS1(=O)=O |  | 0.0592 µM (active)

Compound | outcome | AC50
CCOC(=O)C(C)OC(=O)c1cc(Oc2ccc(C(F)(F)F)cc2Cl)ccc1[N+](=O)[O-] (stereo not given) | inactive | 
CCCCOCN(C(=O)CCl)c1c(CC)cccc1CC | inactive | 
COc1cc(Cl)c(OC)cc1Cl | inactive | 
CC1(C)CON(Cc2ccccc2Cl)C1=O | inactive | 
COCC(=O)N(c1c(C)cccc1C)C(C)C(=O)OC (stereo not given) | inactive | 
Cc1nc(N(C)C)nc(OC(=O)N(C)C)c1C | inactive | 
COP(=S)(OC)Oc1ccc([N+](=O)[O-])c(C)c1 | inactive | 
O=c1n(Cl)c(=O)n(Cl)c(=O)n1Cl | inactive | 
O=C(O)c1c(Cl)ccc2cc(Cl)cnc12 | inactive | 
CC(C)NC(=O)N1CC(=O)N(c2cc(Cl)cc(Cl)c2)C1=O | inactive | 
CC(C)Oc1cccc(NC(=O)c2ccccc2C(F)(F)F)c1 | inactive | 
CCOP(=S)(OCC)Oc1nc(Cl)n(C(C)C)n1 | inactive | 
CC(C)(C)C(=O)C(Oc1ccc(Cl)cc1)n1cncn1 (stereo not given) | inactive | 
CC(C)N1C(=O)N(c2ccccc2)CSC1=NC(C)(C)C | inactive | 
OC(c1ccc(Cl)cc1)(c1ccc(Cl)cc1)C(Cl)(Cl)Cl | inactive | 
Nc1c(Cl)c(F)nc(OCC(=O)O)c1Cl | inactive | 
CCNC(=O)NC(=O)C(C#N)=NOC |  | 0.0391 µM (active)
COc1ccc(-c2ccccc2)cc1NNC(=O)OC(C)C | inactive | 
Nc1c(Cl)c(Cl)nc(C(=O)O)c1Cl | inactive | 
CS(=O)(=O)c1cc(C(F)(F)F)ccc1C(=O)c1cnoc1C1CC1 | inactive | 

From PubChem BioAssay (EPA / NIEHS)
